Active and inactive are the calls of the source. Rule for the calls: active = hit-call score of the fitted dose curve at least 0.9, where 1 is the maximum; inactive = score below 0.9.
Assay: IUF_NPC4_neurite_length_120hr: Leibniz Research Institute for Environmental Medicine (IUF) 120-hour Neuronal Morphology Assay for Neurite Length (NPC4) (AID 2284302)
Method: IUF_NPC2-5 is a cell-based, multiplexed assay that uses hNPC, a human primary neural progenitor cells, with measurements taken at 72 or 120 hours after chemical dosing in a 96-well plate. Human neural progenitor cells (hNPC) are generated from human fetal brain cortex at gestational week (GW) 16-19. In the neural progenitor cell migration and differentiation assay (NPC2-5), hNPCs grown as spheres are plated on an extracellular matrix and migrate and differentiate out of the sphere core. The processes radial glia migration, neuronal and oligodendrocyte migration as well as neuronal differentiation, neuronal morphology and oligodendrocyte differentiation are studied using automated phase contrast imaging and automated fluorescence imaging in combination with high content image analysis. In parallel, the cell viability is assessed using an alamar blue viability assay and the cytotoxicity using a lactate dehydrogenase dependent membrane integrity assay.IUF_NPC4_neurite_length_120hr is one of 12 assay components measured from the IUF_NPC2-5 assay. The neurite length at 120 hr is the mean length in um of all neurons (see IUF_NPC3_neuronal_differentiation_120hr) that are identified by the skeletonization algorithm in Omnisphero.Data from the IUF_NPC4_neurite_length_120hr component was analyzed at the endpoint IUF_NPC4_neurite_length_120hr in the positive analysis fitting direction relative to DMSO as the negative control and baseline of activity. Using a type of differentiation reporter, gain or loss-of-signal activity can be used to understand developmental effects.
Culture protocol: After the cell expansion period the cells are cultured for up to four weeks in which they are passaged every week as described in 3.6. Between one to three days after passaging spheres at a size of 0.3 mm are picked for the test method. For the assessment of neural progenitor cell migration and differentiation, the spheres are plated on poly-D-lysine/laminin coated 96-well flat bottom plates in differentiation medium (N2) to initiate migration and differentiation. Thereby one 0.3 mm big sphere is plated in the middle of a well. The differentiation medium consists of DMEM and Ham's F12 at a ratio of 3 to 1 supplemented with 1% N2 and 1% penicillin and streptomycin. Within 5 days NPCs radially migrate out of the sphere core and differentiate into radial glia cells (nestin positive), neurons (TUBB3 positive), oligodendrocytes (O4 positive) and astrocytes (GFAP positive). Cultivation during the test method is performed at 37C and 5% CO2 at a ph of 7.2-7.6.Exposure: 0.3 mm big hNPC are plated in the already prepared test conditions. Exposure starts at day 0 of differentiation and is continued over five days of differentiation until the experiment is terminated. Cells are fed with fresh medium at day 3 of differentiation. Therefore, half of the test condition solution (e.g. solvent control or compound dilution) is replaced by freshly prepared test condition solution.Test Method: Migration distance and cytotoxicity is determined after 72 hours based on brightfield images of each well. The assay is terminated by the assessment of cell viability and cytotoxicity as well as cell fixation after 120 h. Immunocytochemistry is performed for Hoechst positive nuclei, TUBB3 positive neurons and O4 positive oligodendrocytes. On the ICC images, migration after 120 hours, neuronal and oligodendrocyte number, neuronal morphology and neuron/oligodendrocyte specific migration is assessed. immunocytochemical staining (ICC) generates an image for each sphere. The plates are scanned using an automated high content imaging device and all nuclei and their positions are determined automatically based on their intensity and size. Images are imported to the Omnisphero software to run the image analysis that measures the following endpoints. The method is set up for 8 test conditions including 7 compound concentrations and one SC. […]

Q: Which AC50 does the source give for `CN(C)C(=S)SSC(=S)N(C)C` here?
A: 17.7 µM (active)

Q: With `COC(=O)N(OC)c1ccccc1COc1ccn(-c2ccc(Cl)cc2)n1` as the compound, how does the AC50 read?
A: 0.328 µM (active)

Q: Which outcome does the source give for `COP(=S)(OC)Oc1nc(Cl)c(Cl)cc1Cl` here?
A: inactive

Q: With `CCCCC(CC)COC(=O)c1ccccc1C(=O)OCC(CC)CCCC` (centres undefined) as the compound, how does the outcome read?
A: inactive

Q: Which outcome does the source give for `CC(C)(C)c1ccc(CSc2cnn(C(C)(C)C)c(=O)c2Cl)cc1` here?
A: inactive

Q: Which outcome does the source give for `C=CC1(C)OC(=O)N(c2cc(Cl)cc(Cl)c2)C1=O` (centres undefined) here?
A: inactive

Q: Which outcome does the source give for `CCOC(=O)CC(SP(=S)(OC)OC)C(=O)OCC` (centres undefined) here?
A: inactive

Q: With `CO/C=C(/C(=O)OC)c1ccccc1Oc1cc(Oc2ccccc2C#N)ncn1` as the compound, how does the outcome read?
A: inactive

Q: With `COP(N)(=O)SC` (centres undefined) as the compound, how does the outcome read?
A: inactive

Q: Which AC50 does the source give for `Cc1ccc(-c2c(Cl)nc(C#N)n2S(=O)(=O)N(C)C)cc1` here?
A: 12.5 µM (active)

Q: For `CCCCOC(=O)c1ccccc1C(=O)OCCCC`, which outcome is on record?
A: inactive

Q: Which AC50 does the source give for `N#Cc1nn(-c2c(Cl)cc(C(F)(F)F)cc2Cl)c(N)c1S(=O)C(F)(F)F` (centres undefined) here?
A: 13.5 µM (active)

Q: Which outcome does the source give for `CNC(=O)ON=CC(C)(C)SC` here?
A: inactive

Q: For `CCOc1cc(Oc2ccc(C(F)(F)F)cc2Cl)ccc1[N+](=O)[O-]`, which outcome is on record?
A: inactive
